Assay results reported in PubChem BioAssay AID720485 (Milwaukee Institute for Drug Discovery, 2013).
The list shows a part of the results. Calls of active or inactive are those of the source.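 Rule for the calls: active = percent inhibition of 50% or more; inactive = the rest.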

These molecules were tested on Hepatitis C virus NS3 helicase (assay: HCV NS3 helicase inhibitors, retest, confirmation, biochemical, fluorescence polarization, ChemBridge library (AID 720485)). Details: NS3h binding to Cy5-dT15 DNA, at 100 µM, hits give high values.

Compound	inhibition
Cc1ccc(C(=O)C[n+]2cc(-c3ccccc3)n3c2CCCCC3)cc1	0.212% (inactive)
COc1cc(/C(O)=C(\C#N)c2nc3ccccc3n2C)cc(OC)c1OC	7.62% (inactive)
CCOc1ccc(C=C2C(=O)NC(=O)NC2=O)cc1Cl	16.1% (inactive)
CCN(CC)c1ccc(C=C2C(=O)N(C)C(=O)N(C)C2=O)c(O)c1	12.9% (inactive)
COc1ccc(N2C(=O)C=CC2=O)c([N+](=O)[O-])c1	65.8% (active)
CCN(CC)c1ccc(NC(=O)/C(=C\c2ccccc2)NC(C)=O)cc1	23.5% (inactive)
C=CCN1C(=O)/C(=C\c2cc(OC)c(O)c([N+](=O)[O-])c2)C(=O)NC1=S	37.2% (inactive)
O=C(NC(=S)Nc1ccc(-c2nc3cc(Cl)ccc3o2)cc1)c1ccco1	11.8% (inactive)
Cc1ccc(C(=O)NCCNc2ccc([N+](=O)[O-])cc2)cc1	16.1% (inactive)
O=C1NC(=O)C(=Cc2cc([N+](=O)[O-])cc(Br)c2O)C(=O)N1	19.3% (inactive)
COc1ccc(C(=O)Oc2ccc3oc(=O)cc(C)c3c2)cc1OC	0.212% (inactive)
N#Cc1c(N)nc2sc(C(=O)Nc3ccccc3)c(N)c2c1-c1ccco1	4.44% (inactive)
COc1cc(C=C2C(=O)NC(=O)NC2=O)ccc1OCCOc1ccc([N+](=O)[O-])cc1	2.33% (inactive)
O=c1c2c(nc3cc(-c4cccc(F)c4)[nH]n13)CCS2	41.5% (inactive)
CC(C)(C)N1C(=O)NC(=O)C(=Cc2cccs2)C1=O	20.3% (inactive)
